Measurements taken from PubChem BioAssay (NCI).
Compounds without any hit were thinned out: in the full panel of roughly 83,000, 20% have a hit.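 The test compound was applied at a single concentration to cells in 96-well plates for 48 hours, and percent growth was recorded.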 Values without a mark were called inactive. Activity calls are given as the source filed them. How the source made its calls: active means growth percent below 10; inactive means the rest.

System: K-562 leukemia
Test: NCI-60 one-dose screen, 48 h (100 = growth as untreated, 0 = no growth, -100 = all killed)
Settings: 10 µM unless noted

In order of rising growth:
1. CC1OC(n2c3ccccc3c3c4c(c5c6ccccc6[nH]c5c32)C(=O)N(CCN[C@H]2CCC[C@@H]2N)C4=O)CC(O)C1O (some centres undefined)  10.2%
2. COc1ccc(-c2nc3c(c(-c4ccc(Cl)cc4)nn3-c3ccccc3)c(-c3ccc(O)cc3)c2C#N)cc1  10.8%
3. O=C(Nc1ccc(Br)cc1)c1ccc(Cl)c(Cl)c1  12.9%
4. CS(=O)(=O)c1ccc(C(=O)Nc2ccc(Cl)c(-c3ccccn3)c2)c(Cl)c1  13.8%
5. COc1ccc2c(c1)sc1nc(-c3ccccc3)c(-c3cccc4ccccc34)n12  15%
6. CCN1C(=O)N(CC)C2C1NC(=O)N2/N=C/C=C/c1ccccc1 (centres undefined)  17%
7. Nc1c(C(=O)Nc2ccccc2)sc2nc3c(cc12)C(=O)CCC3  17.1%
8. Nc1c(C(=O)Nc2cccc(Cl)c2)sc2nc3c(cc12)C(=O)CCC3  22.8%
9. C=CC(=O)N1CN(C(=O)C=C)CN(C(=O)C=C)C1  23.5%
10. Cc1ccc(C)c(NC(=O)c2sc3c(=O)[nH]cnc3c2C)c1  29.6%
11. COc1ccc(/C(C)=N/NC(=O)CSc2nc3ccccc3c(=O)n2CCc2ccc(S(N)(=O)=O)cc2)cc1  30.4%
12. CC(C)(C)[Si](C)(C)OC1[C@@H](O[Si](C)(C)C(C)(C)C)[C@@H](CNC(=O)NC(=O)NC(=O)CCl)O[C@H]1n1cnc2c(NC(=O)Nc3ccccc3)ncnc21 (some centres undefined)  47.1%
13. c1cc2c(cc1-c1cnc3nonc3n1)OCO2  59.3%
14. CCn1c(Cc2ccccc2Nc2c(Cl)cccc2Cl)nnc1SCC(=O)Nc1cccc(OC)c1  62.6%
15. CCCCCCCC/C=C/CCCCCCCC1=NC(C)(C)CN1c1ccccc1  65.9%
16. c1csc(-c2cnc3nonc3n2)c1  67.4%
17. CCc1onc(-c2ccc(OC)cc2)c1-c1ccccc1OCCN(CC)CC  70.7%
18. O=C(CSc1nc2c(n1Nc1ccccc1)-c1ccccc1SC2)Nc1nccs1  84.8%
19. CN1C(=O)C(C(=O)/C=C/c2ccccc2C(=O)O)C(=O)N(C)C1=O  90.1%
20. S=C(S)Oc1cccc2cccnc12  90.8%
21. CC(NC(=O)c1ccccc1)C(=O)Nc1ccccc1 (centres undefined)  91.4%
22. CSc1nc(N)c2[nH]c(-c3cc4ccccc4[nH]c3=O)nc2n1  92.7%
23. COc1nccc2c(Sc3ccccc3)nc(N)nc12  93%
24. COc1ccc(-c2cc(-c3ccc(OC)cc3)c3sc(=O)[nH]c3n2)cc1  94.2%
25. CN(C)CCCN1c2ccccc2CCc2ccccc21  94.9%
26. COc1cc(OC)c(Cl)cc1N  95.5%
27. CCCCCCCCCCCCC1CCC(=O)O1 (centres undefined)  97.1%
28. CCCCCCCCN(CCCCCCCC)C(=O)CCl  105%
29. Cc1ccncc1NC=O  107%
30. CC1(C)CC(=O)c2cc3c(N)c(C(=O)Nc4ccc(Cl)cc4)sc3nc2C1  107%
31. O=C1CCCN1C1CCN2CCCc3cccc1c32 (centres undefined)  109%
32. CC[C@H](C)[C@H](N)C(=O)O  122%

`COC(=O)OC1C(O[C@H]2C[C@H]3[C@@H]4CC=C5C[C@@H](O)CC[C@]5(C)[C@H]4CC[C@]3(C)[C@H]2[C@H](C)C(=O)CCC(C)C)OCC(O)C1OC1OCC(O)C(O)C1OC(=O)c1ccc(OC)cc1` (some centres undefined) was tested, and the growth was -25.2% (active).
For `COc1ccc2[nH]cc(C3(c4c[nH]c5ccc(OC)cc45)C(=O)Nc4ccc(F)cc43)c2c1`, the growth was -16.5% (active).
For `CN1CCC2(CC1)N=C(SCC(=O)Nc1cnc3ccccc3c1)C(c1ccc(Br)cc1)=N2`, the growth was -61.5% (active).
With `CNC(=O)c1c(NC(=O)c2ccc(C(C)C)cc2)sc2c1CCC(=O)C2` the growth was 1.86% (active).
In the case of `CCC(=O)NC1=C(Cl)C(=O)C(NC(=O)CC)=C(Cl)C1=O`, the growth is reported as -24.3% (active).
In the case of `CC(CN1CCN(CC(C)Nc2ccnc3cc(Cl)ccc23)CC1)Nc1ccnc2cc(Cl)ccc12` (centres undefined), the growth is reported as -21.9% (active).
With `COc1ccc2nc3ccccc3c(NCc3ccc(C)cc3)c2c1` the growth was 2.71% (active).
